Screens from PubChem BioAssay.
Sampled rows, rich in hits. Any-hit rate of the full collection: about 12%.
CHOP inhibitor: inhibitors of CHOP promoter induction, primary screen, cell-based, unfolded protein response, luciferase reporter. CHO-K1 CHOP-promoter luciferase, tunicamycin-induced, 15-18 h. inhibition, % at 10 µM. hit rate 3.8% among 220,000. AID 2732, 2010;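 active means compounds that reduced the stress-induced luciferase reporter signal by more than about 70% of percent inhibition, limit read from the data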
WT yeast gro inh: growth inhibition of WT strain, primary screen, mitochondrial fusion inhibitor project, WT and mutant strains, chemical genetic | AID 1362, 2008 | hit rate 2.1% among 190,000 | inhibition, % at 10 µM | mitochondrial fusion phenotypic screen; in the data active means inhibition above about 58%; tested in S. cerevisiae
Arbovirus inh: antivirals against arbovirus infection, primary screen, cell-based, full library, 10K replicate subset; arbovirus infection cell-based antiviral screen; inhibition, % at 10 µM; hit rate 0.37% among 200,000; in the data active means inhibition above about 30%
L major viab: Leishmania major promastigote growth inhibition, primary screen | Leishmania major promastigotes, resazurin fluorescence viability | inhibition, % at 10 µM | hit rate 9% among 200,000 | AID 1063, 2008; in the data active means inhibition above about 50%;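 further: promastigotes grown with compound for 44 hours at 28 °C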
Large screens that a line does not name were inactive.

CC1(C)CC(=O)C=C(NC2=CC3OC(c4ccccc4)OCC3OC2=O)C1 (stereo not drawn)	CHOP inhibitor 103
CC(=O)Nc1sc2c(c1CN1CCN(c3ccc(F)cc3)CC1)CCCC2	CHOP inhibitor 79.2
Cc1ccc(NC(=O)c2ccc(NS(=O)(=O)c3c(C)noc3C)cc2)cc1C	none
CCOC(=O)/C(=C/C1=CC(=C/N(C)C)/C(=O)O1)C(C)=O	none (no result: WT yeast gro inh, Arbovirus inh, L major viab)
O=C(CC1S/C(=N/N=C/c2c[nH]c3ccc(OCc4ccccc4)cc23)NC1=O)Nc1ccccc1 (stereo not drawn)	none
OC(COc1c(Cl)cc(Cl)cc1Cl)CN1CCCCC1 (stereo not drawn)	L major viab 97
CSc1ccccc1NC(=O)c1cc(CC(C)C)on1	CHOP inhibitor 75.2
COC(=O)c1ccc(COC(=O)c2ccc(CS(=O)(=O)c3ccc(C)cc3)cc2)cc1	none
O=C(Nc1ccccc1Sc1ccccc1)c1ccccc1	CHOP inhibitor 91.6
O=C(c1sc2cc([N+](=O)[O-])ccc2c1Cl)N1CCOCC1	none
CC(=O)N(Cc1ccccc1)c1nc(-c2ccccc2)cs1	none
O=C(Cc1ccccc1)N/N=C/c1ccc(S(=O)(=O)O)o1	none (no result: WT yeast gro inh, Arbovirus inh, L major viab)
Cc1cc(C)c2nc(-c3ccccn3)cc(C(=O)NCc3ccc(S(N)(=O)=O)cc3)c2c1	none
COC(C[C@@H](O)[C@@H](C)[C@H](O)COCc1ccccc1)OC	none (no result: WT yeast gro inh, Arbovirus inh, L major viab)
CCC(C)c1ccc(OCCn2ccnc2)cc1 (stereo not drawn)	WT yeast gro inh 70.8, L major viab 59.6
Cc1cc(Br)c(OCc2ccc(C(=O)N/N=C3\CC(=O)CC(C)(C)C3)cc2)c(Br)c1	CHOP inhibitor 91
O=C(C1=C[C@@H](c2ccc(Br)cc2)C[C@@H](OCCCCO)O1)N1CCN(Cc2ccc3c(c2)OCO3)CC1	none
COc1ccc(CNC(=O)CCC(=O)Nc2nnc(CC(C)C)s2)cc1	none (no result: WT yeast gro inh, Arbovirus inh, L major viab)
O=C(COc1ccc(S(=O)(=O)NC2CCCCC2)cc1)NC1CCCCC1	none
CC(SCc1ccccc1)C(=O)N/N=C/c1ccc2c(c1)OCO2 (stereo not drawn)	L major viab 75
Nc1ccc(Nc2nc(-c3ccncc3)cs2)cc1	L major viab 81
CSc1ccccc1NC(=O)CO/N=C(\C)c1cc2ccccc2o1	Arbovirus inh 38, L major viab 95
O=C1CC(NCc2ccncc2)C(=O)N1c1ccc(Cl)cc1 (stereo not drawn)	none
CCCCCCCCCOC(=O)C[n+]1csc(CCO)c1C	L major viab 98
O=C(O)c1ccccc1-c1ccccc1C(=O)NCCCO	none
C=CS(=O)(=O)c1sc(Cl)c(N2CCOCC2)c1[N+](=O)[O-]	CHOP inhibitor 103.8
COC(=O)c1sccc1NC(=O)C1CC(C)=C(C)CC1C(=O)O (stereo not drawn)	none (no result: WT yeast gro inh, Arbovirus inh, L major viab)
Cc1ccn2c(NC3CCCCC3)c(C)nc2c1	none
CN(C)c1oc(-c2ccc(Cl)cc2)nc1S(=O)(=O)c1ccccc1	none
Clc1cccc(OCCN2CCOCC2)c1	none
OCC1(Cc2ccccc2C(F)(F)F)CCN(Cc2ccccc2)CC1	L major viab 81
Cc1c(C)n(C)c2ccc(C(=O)Nc3cccc4ccccc34)cc12	none
CCNC(=S)N/N=C(\C)c1ccc2ccccc2c1OC(F)F	WT yeast gro inh 73
Cc1[nH]c2ccccc2c1/C=N/Nc1nc2ccccc2[nH]1	none (no result: WT yeast gro inh, Arbovirus inh, L major viab)
FC(F)(F)c1cc(CCN2C(=S)NC[C@@H]2c2ccccc2)cc(C(F)(F)F)c1	none (no result: WT yeast gro inh, Arbovirus inh, L major viab)
O=C(NCc1ccco1)c1cnn2c(C(F)F)cc(-c3ccccc3)nc12	none
c1ccc2c(N3CCOCC3)nc(-c3ccncc3)nc2c1	L major viab 91.8
O=C(OCc1ccc(Cl)cc1)c1cnccn1	CHOP inhibitor 82.5 (no result: WT yeast gro inh)
CCN(CC)c1ccc(C(=O)OCC(=O)Nc2ccc3[nH]c(=O)[nH]c3c2)cc1	none
Fc1ccccc1-c1csc(=Nc2cccnc2)n1CC1CCCO1 (stereo not drawn)	none
COc1ccc2oc(=O)c(-c3nc4ccccc4o3)cc2c1	L major viab 98
O=C(N/N=C/c1ccc(Br)s1)c1ccncc1	none
Cc1cc(C)c2nc(N3CCC(C(=O)NCCCN4CCCCC4)CC3)sc2c1	L major viab 97
COc1cc(C(C)=O)ccc1OCCN1CCC(Cc2ccccc2)CC1	L major viab 89.8
CC(=O)c1cn(C)c(=O)[nH]c1=O	none
Cc1ccc(C2=NNC3(CCOC(C)(C)C3)S2)cc1 (stereo not drawn)	none
CCOc1ccccc1N1CCN(C(=O)c2cc3c(s2)CCC3)CC1	L major viab 68
CCn1c(/C=C/Nc2ccccc2)[n+](CC)c2ccc(Cl)cc21	L major viab 91
CCn1cc(C(=O)O)c(=O)c2cc(F)c(N3CCN(S(=O)(=O)c4ccc(Br)cc4)CC3)cc21	CHOP inhibitor 76
CN1C(C(=O)NCc2ccco2)CC2Cn3c(nc4cc(Cl)c(Cl)cc43)C21 (stereo not drawn)	none (no result: WT yeast gro inh, Arbovirus inh, L major viab)
CC(NC(=O)Cn1cccc1C(=O)c1ccccc1)c1ccc2c(c1)OCCO2 (stereo not drawn)	L major viab 89
Cc1cccc(C)c1OC1(c2ccccc2)OC(=O)c2ccccc21 (stereo not drawn)	L major viab 98
CCC(C)(C)NC(=O)CN(C(=O)CCC(=O)Nc1ccccn1)c1ccc(F)c(Cl)c1	L major viab 90
O=C1N=c2ccccc2=C1c1sc(Nc2ccc(O)cc2)nc1O	Arbovirus inh 36
CCN(CC)CCCNC(=S)Nc1ccc(Br)cc1	L major viab 83.4
O=C1C2CC=CCC2C(=O)N1Cc1nnc(-c2ccccc2Br)o1 (stereo not drawn)	none (no result: WT yeast gro inh, Arbovirus inh, L major viab)
COc1ccc(NC(=O)CCC(=O)OCc2ccc([N+](=O)[O-])cc2)cc1	none
CCN(CC)S(=O)(=O)N1CCC(C(=O)NCc2ccco2)CC1	none
COc1cccc(OC)c1C(=O)Oc1ccc2c(c1)O/C(=C\c1ccncc1)C2=O	L major viab 93.8
O=C(Nc1ccccc1)Nc1ccc(Cl)c(S(=O)(=O)N2CCOCC2)c1	none
CC(C)NC(=O)CN(C(=O)CCC(=O)Nc1ccccn1)c1ccc(F)c(Cl)c1	none
Oc1c(Cl)cc(Cl)cc1/C=N/Nc1ncc(Br)cn1	L major viab 96.0
Cc1ccc2[nH]c3c(c2c1)CN(C(=O)CN1CCN(Cc2ccc4c(c2)OCO4)CC1)CC3	L major viab 95.2
O=C(/C=C/c1cccnc1)/C=C/c1cccnc1	CHOP inhibitor 97 (no result: WT yeast gro inh, Arbovirus inh, L major viab)
CCN(CC)CCCCCOc1ccccc1OC	none
C=CCn1nnnc1-c1cc(Cl)cc(Cl)c1	none
